The full ranking holds about 33,000 sequences; the median of “E-score (-0.5 to 0.5)” is about -0.054, and the highest 2% start at about 0.39. The sample holds the highest values, similar sequences and a random draw of the others, so the mix is not that of the screen.
Target: Ylr278c (UniProt Q05854)
Assay: PBM E-score (8-mer binding enrichment) (E-score (-0.5 to 0.5)); higher = stronger / more preferred TF binding
Settings: protein concentration: 200 nM; construct: GST-DNA-binding domain
Experimental: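 Universal 'all 10-mer' protein binding microarrays (Agilent AMADID 015681) probed with GST-tagged S. cerevisiae TFs (full-length or DBD) made by in vitro transcription/translation (PURExpress), about 100-200 nM. Bound TF was detected with fluorescent anti-GST. Each ungapped 8-mer (which stands for itself and its reverse complement) is scored by the PBM enrichment score (E-score), a modified Wilcoxon-Mann-Whitney statistic from -0.5 to +0.5, computed with the Universal PBM Analysis Suite. Scale: above 0.35 generally sequence-specific binding.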

Sequence of UniProt Q05854 (Q05854 whole entry): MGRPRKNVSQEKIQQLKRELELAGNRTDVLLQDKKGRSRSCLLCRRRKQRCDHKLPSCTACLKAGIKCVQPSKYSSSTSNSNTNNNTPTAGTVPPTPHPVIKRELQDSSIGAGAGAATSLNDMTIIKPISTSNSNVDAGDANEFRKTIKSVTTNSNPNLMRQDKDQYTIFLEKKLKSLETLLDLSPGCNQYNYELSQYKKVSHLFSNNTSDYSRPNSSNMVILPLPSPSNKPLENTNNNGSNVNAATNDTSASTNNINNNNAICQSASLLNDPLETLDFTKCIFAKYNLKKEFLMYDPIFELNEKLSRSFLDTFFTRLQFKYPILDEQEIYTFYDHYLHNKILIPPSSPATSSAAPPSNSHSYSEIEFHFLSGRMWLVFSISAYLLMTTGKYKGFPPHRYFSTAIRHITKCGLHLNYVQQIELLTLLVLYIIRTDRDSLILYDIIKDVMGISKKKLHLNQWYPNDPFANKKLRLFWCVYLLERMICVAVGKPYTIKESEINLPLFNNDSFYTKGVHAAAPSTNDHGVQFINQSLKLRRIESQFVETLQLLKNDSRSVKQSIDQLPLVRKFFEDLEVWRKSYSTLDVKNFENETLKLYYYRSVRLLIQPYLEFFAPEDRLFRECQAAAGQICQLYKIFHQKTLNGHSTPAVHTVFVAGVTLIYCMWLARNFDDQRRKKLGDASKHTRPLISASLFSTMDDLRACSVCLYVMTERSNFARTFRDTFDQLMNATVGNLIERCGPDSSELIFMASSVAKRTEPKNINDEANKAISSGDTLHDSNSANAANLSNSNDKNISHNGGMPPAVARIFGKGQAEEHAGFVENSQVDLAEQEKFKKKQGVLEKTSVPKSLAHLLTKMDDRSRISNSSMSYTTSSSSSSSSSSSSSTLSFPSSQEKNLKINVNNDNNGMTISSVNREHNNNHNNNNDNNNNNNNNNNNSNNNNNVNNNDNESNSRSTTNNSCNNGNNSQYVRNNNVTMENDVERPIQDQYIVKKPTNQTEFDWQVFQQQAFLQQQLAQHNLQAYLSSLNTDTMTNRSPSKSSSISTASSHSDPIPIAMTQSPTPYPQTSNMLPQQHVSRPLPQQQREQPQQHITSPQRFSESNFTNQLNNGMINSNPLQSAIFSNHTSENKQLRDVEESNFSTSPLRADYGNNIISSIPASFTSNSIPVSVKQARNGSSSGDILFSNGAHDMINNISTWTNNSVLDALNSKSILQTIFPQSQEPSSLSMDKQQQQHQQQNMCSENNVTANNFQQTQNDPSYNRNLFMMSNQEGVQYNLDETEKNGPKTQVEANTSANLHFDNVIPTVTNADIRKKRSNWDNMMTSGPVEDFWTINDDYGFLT

Sequence	PBM E-score
TACCGGAA	0.397
TCGGACAA	0.434
AGGAGTCA	-0.121
CGAGGGCC	0.0992
AGTAAGTG	-0.128
AGCTAGAC	-0.174
CGGACGCC	0.366
ATGTCCGC	0.403
CCCCCGGA	0.395
ACGGATTC	0.246
GTCCCTAA	-0.0663
TACCCCGA	0.411
ACTCCGAT	0.484
GTACTTTA	-0.191
ACCCCGAC	0.39
ATTGAACC	-0.0437
GTAAAGAA	-0.0759
CCCTGTCA	-0.228
AGCAGACG	-0.00216
CTATCGGC	0.239
AGTTCGGC	0.185
GGAATTCC	0.441
TCAATTCA	-0.0799

Sequence	PBM E-score
CTTTCATC	-0.135
AACAGTTC	-0.0219
ACCAAGAT	-0.0275
ACGGAGAG	0.336
GACCCGGC	0.184
CAAGTCCA	-0.118
ACCGGAGT	0.481
GTGTCGCA	0.00208
GCGATATA	0.00114
GATCGGTA	0.265
CATGTACG	-0.0652
ATGCGGAA	0.383
AGCTCCTG	-0.0626
CCCAGGAG	-0.188
ACCGGGGG	0.293
TAATGGGA	-0.256
GCCACCAA	-0.0527
AGTCAGCG	0.0403
ACTCTGTA	-0.175
CTGGCGGC	0.207
CCGGCGGC	0.407
CACGGAGC	0.403
CCGCCTCC	0.283

Sequence	PBM E-score
AGGTCCGG	0.418
AACCGGAG	0.48
CGCCGTAG	0.193
CATGCTGC	-0.0378
AGACTTCG	-0.137
GACCTCAA	-0.226
AACCTAGT	-0.00542
ATCGCGTC	-0.0429
AATATCCC	0.211
CCAGTCCA	-0.17
TCACCGAA	0.178
ACCGCGAC	0.0815
ACCCTAAA	0.099
ATCCCTAA	-0.254
CGGAACAC	0.353
CCTGACTA	-0.0923
CGACACTA	0.102
GGGAGAAC	-0.0233
CTGGATTC	-0.00018
AAAGATTG	-0.146
CCGCTCCC	0.191
ATCCAGTA	-0.111
CGTGCCAA	-0.0693

Sequence	PBM E-score
CCTCCGGC	0.448
CGTTTTGA	-0.142
ACGCTCTG	-0.251
CCGGAGGC	0.433
CGCGCAAG	0.0504
CACCTAAG	-0.134
GGGCTCAA	-0.00819
ACAAAGCG	-0.0993
GAAACTCA	-0.0472
AGCTTCCG	0.24
CGACTTAG	-0.168
AAACCCCG	0.449
CTGGAGTA	-0.0695
CGGAGCTC	0.441
ATCCTGGA	-0.101
CAAGTCCC	-0.108
AAGGAGTA	-0.0326
GTGGGTGA	0.0373
ATCGGACA	0.419
CCCGGACC	0.376
GACGGAAC	0.192
AACCCATC	-0.0461
ACCGGATG	0.279

Sequence	PBM E-score
CGGCCGCA	0.249
AGGAGACG	-0.12
AATATCGC	0.125
GATCTAAA	0.0142
ACGTGGAT	-0.233
CCGATTTA	0.396
CCGTCCCG	0.348
AATTCCGT	0.441
GCCATCGC	-0.0776
TATTCCAA	-0.177
CGGACCGC	0.392
GCGCGGAC	0.294
CTGAGTCC	0.00022
AACCGATA	0.0662
CCCCGGGG	0.412
AAGCCTCC	0.0849
TCCGGGAA	0.419
AGCGAAGG	-0.0577
CGTTCGGC	0.235

— the supplement of paper PMC3334620
